# Screening results deposited in PubChem by The Scripps Research Institute Molecular Screening Center.
# Only some compounds are listed: those with a hit (about 3.5% of all), similar ones and a draw of the others.
# MITF primary = inhibitors of human MITF; O75030; AlphaScreen MITF homodimerization, bead proximity signal; inhibition, % at 2.6 µM; 650,000 tested, 0.91% active; AID 1259374; in the data active = inhibition above about 50%;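 note: 0% = vehicle wells with protein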
# Target sequence (O75030 whole entry, looked up): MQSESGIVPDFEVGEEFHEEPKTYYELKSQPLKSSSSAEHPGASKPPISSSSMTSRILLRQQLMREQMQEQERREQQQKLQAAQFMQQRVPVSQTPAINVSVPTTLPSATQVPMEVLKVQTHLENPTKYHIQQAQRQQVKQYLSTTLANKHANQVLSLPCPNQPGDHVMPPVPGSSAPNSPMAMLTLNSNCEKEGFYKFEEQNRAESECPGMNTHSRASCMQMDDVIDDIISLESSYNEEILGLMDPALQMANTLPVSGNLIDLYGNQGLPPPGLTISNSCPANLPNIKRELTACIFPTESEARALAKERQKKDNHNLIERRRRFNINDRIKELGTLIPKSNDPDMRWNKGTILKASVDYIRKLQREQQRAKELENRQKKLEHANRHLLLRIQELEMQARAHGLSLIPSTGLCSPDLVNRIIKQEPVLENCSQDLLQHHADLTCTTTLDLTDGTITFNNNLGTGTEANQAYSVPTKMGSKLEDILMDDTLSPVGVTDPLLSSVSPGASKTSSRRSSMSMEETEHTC
# FBW7 activator = activators of human E3 ligase FBW7; 650,000 tested, 0.13% active; AlphaScreen FBW7–phospho-cyclin E peptide binding, activator screen; AID 1259310; Q969H0; normalized activity (activation), % at 26.1 µM; in the data active = normalized activity above about 1.9%;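 note: purified mutant Fbw7 with reduced substrate affinity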
# GPR151 activ = activates the human receptor GPR151 | Q8TDV0 | PathHunter beta-arrestin GPR151 cells, luminescence | activation, % at 11.2 µM | 650,000 tested, 1% active; in the data active = activation above about 4.9%;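 note: 0% = median of compound wells and 100% = cells with positive control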
# TEAD-YAP block = TEAD-YAP interaction inhibition. HEK-TIYL cells, TEAD-Gal4/YAP UAS-luciferase luminescence. inhibition, % at 9.12 µM. 640,000 tested, 1.4% active; in the data active = inhibition above about 32%;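 note: 0% = median of test compound wells and 100% = reference inhibitor wells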
# MITF confirm = human MITF inhibition, confirmation; shares compounds with MITF primary; AlphaScreen MITF homodimerization, biotin/His-MITF beads; inhibition, % at 2.6 µM; 4,700 tested, 16% active;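 active = inhibition above a cutoff derived from the DMSO control wells, cut at about 28% in these data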;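 note: 0% = MITF dimer wells with DMSO only; inhibitors lower the bead chemiluminescence by keeping MITF from dimerizing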
# AS interf ctr = counter-screen: compounds optically interfering with AlphaScreen; shares compounds with MITF primary; LysRS AlphaScreen counterscreen, signal interference, triplicate; inhibition, % at 2.6 µM; 4,700 tested, 7.6% active; AID 1259376;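 active = inhibition above a cutoff derived from the DMSO control wells, cut at about 30% in these data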
# * = called active by the depositor; . = not tested or not shown.
SMILES,MITF primary,FBW7 activator,GPR151 activ,TEAD-YAP block,MITF confirm,AS interf ctr
CCOc1ccc(NS(=O)(=O)c2ccc(OC)c(OC)c2)cc1,3,0,-1,0,.,.
CC(C)CC(=O)N1CCN(Cc2ccccc2C(F)(F)F)CC1,58*,0,0,2,4,17
Cc1ccc(CN2CCN(C3CCCCCC3)CC2)cc1,69*,0,-1,3,11,23
CC(CC(=O)Nc1cc([N+](=O)[O-])ccc1Cl)c1ccccc1 (centres undefined),2,0,-1,-12,.,.
CN(CCOC(=O)/C=C/c1ccco1)Cc1ccccc1,68*,0,-2,2,62*,9
CCOC(=O)c1c(NC(=O)CN(C)Cc2ccccc2)sc2c1CC(C)(C)NC2(C)C,65*,-1,1,8,0,7
O=C1N/C(=C/c2ccc(Cl)c([N+](=O)[O-])c2)C(=O)N1Cc1ccc(F)cc1,6,0,-1,4,.,.
CCOc1ccccc1NS(=O)(=O)c1ccc2c(c1)OCCCO2,57*,0,2,0,-5,-6
Cc1ccccc1NC(=O)Nc1ccccc1C,-10,0,1,-11,.,.
CCOc1cc(CN2CCN(Cc3ccc([N+](=O)[O-])cc3)CC2)ccc1OC,68*,0,-1,6,-3,2
COc1cccc(CN2CCN(C(=O)c3cccc(OC)c3OC)CC2)c1,54*,0,0,5,9,7
Fc1ccc(N2CCN(Cc3ccccn3)CC2)cc1,63*,0,1,0,14,42*
CC(=O)c1c(C)[nH]c2ccccc2c1=O,-1,0,1,-6,.,.
O=[N+]([O-])c1cc(CN2CCCCC2)c2cccnc2c1O,112*,0,0,0,106*,100*
Cc1ccccc1NC(=O)c1ccccc1N(Cc1ccccc1)S(C)(=O)=O,55*,0,-1,7,-2,6
CCCS(=O)(=O)N1CCN(Cc2cccc(F)c2)CC1,45,0,2,-9,.,.
CC12CC(NC(=O)N1c1ccccc1F)c1cc([N+](=O)[O-])ccc1O2 (centres undefined),4,0,-1,-1,.,.
Cc1ccc(S(=O)(=O)N2CCN(CC(=O)Nc3cc(Cl)ccc3C)CC2)cc1C,53*,0,4,3,-10,-6
CCN1CCN(CCCCOc2ccccc2OC(C)C)CC1,51*,0,4,-4,13,19
CN(C)S(=O)(=O)Nc1ccc(N2CCC(NCCc3cccs3)CC2)cc1,63*,0,0,6,11,14
CCOc1ccccc1OCCCCN1CCOCC1,37,0,-1,-1,.,.
C/C(=N\Nc1nc2ccccc2o1)c1ccccn1,55*,-1,-2,-9,4,3
COc1cc(OC)c(OC)cc1CN1CCN(Cc2cccn2C)CC1,63*,-1,-1,-4,13,18
CCOC(=O)C1=C(C)N=C2SCC(=O)N2C1c1ccc(OC)c2ccccc12 (centres undefined),2,0,2,7,.,.
CCCOc1ccc(N2CCN(C(=O)c3cccc(Cl)c3)CC2)nn1,-4,0,0,11,.,.
SMILES,MITF primary,FBW7 activator,GPR151 activ,TEAD-YAP block,MITF confirm,AS interf ctr
COc1ccccc1C(=O)N1CCN(C(=O)c2cccnc2)CC1,0,0,2,1,.,.
CCCCOC(=O)COc1ccc2c(CCC)cc(=O)oc2c1,-8,0,0,8,.,.
Cc1cccc(CN2CCN(c3ncccn3)CC2)c1,54*,0,3,-12,7,10
COc1ccccc1C(=O)NCc1nnc(SCC(=O)N2CCc3ccccc32)n1-c1cccc(C)c1,2,0,-1,12,.,.
CCC(c1nnc(SCC(=O)N(C)C)o1)N(C)C (centres undefined),81*,0,1,6,7,15
Brc1ccc(-c2nnc3sc(CN4CCCCC4)cn23)cc1,67*,1,1,-20,-2,-3
CCOc1ccc(/C=C/C(=O)Nc2ccc(N3CCOCC3)cc2)cc1,87*,0,0,13,7,14
Cc1ccc(Nc2nc(CSc3nnnn3-c3ccccc3)cs2)cc1,12,0,1,-2,.,.
NC(=O)C1CCN(C2=NC(=O)/C(=C\C3=Cc4ccccc4OC3)S2)CC1,-8,0,-1,-2,.,.
CCOc1ccc2ccc(OCC)c(C=C3C(=O)NC(=O)NC3=O)c2c1,18,0,-1,-30,.,.
